Source: PubChem BioAssay (several laboratories)
Most compounds without a hit are left out; they make up all but 3.9% or so of the library.
GDH-TPI inh: GDH-TPI coupled enzyme inhibition counter-screen. 360,000 compounds, 1.2% hits. inhibition, % at 4.8 µM. AID 588335. GDH-TPI coupled enzyme counterscreen, NADH absorbance; in the data active means inhibition above about 30%
FBA Mtb inh: inhibitors of M. tuberculosis fructose-bisphosphate aldolase; P9WQA3; purified M. tuberculosis FBA, fluorescence read-out; inhibition, % at 1 µM; 360,000 compounds, 2.3% hits; in the data active means inhibition above about 27%
Target sequence (P9WQA3 whole entry, looked up): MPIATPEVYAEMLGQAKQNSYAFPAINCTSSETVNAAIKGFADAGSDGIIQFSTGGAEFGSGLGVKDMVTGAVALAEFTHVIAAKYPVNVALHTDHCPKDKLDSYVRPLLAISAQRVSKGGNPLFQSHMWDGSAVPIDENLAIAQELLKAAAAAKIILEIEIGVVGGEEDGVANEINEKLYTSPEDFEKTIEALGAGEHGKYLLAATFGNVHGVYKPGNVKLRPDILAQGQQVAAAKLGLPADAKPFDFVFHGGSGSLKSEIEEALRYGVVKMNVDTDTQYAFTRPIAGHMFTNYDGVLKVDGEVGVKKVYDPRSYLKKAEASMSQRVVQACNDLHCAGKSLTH
PrPC surface inh: inhibitors of human cell surface prion protein PrPC. P04156. TR-FRET read-out. inhibition, % at 13.8 µM. 370,000 compounds, 0.43% hits. AID 720596; in the data active means inhibition above about 24%
Vc quorum ag: inducers of Vibrio cholerae quorum light production without autoinducers; activation, % at 18.7 µM; V. cholerae BH1578 lux reporter, luminescence, 6 h; AID 588436; 350,000 compounds, 0.16% hits; in the data active means activation mostly above about 9.7%, no sharp cut-off
SARS 3CLpro inh: SARS-CoV 3CLpro protease inhibition | P0C6X7 | recombinant SARS-CoV 3CLpro, quenched FRET peptide cleavage | inhibition, % at 6 µM | 290,000 compounds, 0.14% hits; in the data active means inhibition above about 12%
A number is an active result; – = inactive; · = no result shown; + = active, no number.

SMILES	GDH-TPI inh	FBA Mtb inh	PrPC surface inh	Vc quorum ag	SARS 3CLpro inh
O=C(CSc1nnc(-c2ccccc2)n1-c1ccc(Cl)cc1)Nc1ccc(OCc2ccccc2)cc1	·	·	–	·	·
COc1ccc(-c2csc(=Nc3c(C)n(C)n(-c4ccccc4)c3=O)n2C(C)(C)C)cc1	–	–	–	–	–
CC(C)Oc1ccc(C(=O)N/N=C/c2ccc(-c3ccc(S(=O)(=O)Nc4ncccn4)cc3)o2)cc1	49.5	30.9	–	–	–
CCOP(=O)(OCC)c1nc(-c2cccc3ccccc23)oc1NCCc1ccc(OC)cc1	–	168	–	–	–
CCOc1cc(/C=N\NC(=O)c2ccc(C)nc2)cc([N+](=O)[O-])c1O	49.2	–	–	–	–
CCc1nnc(NS(=O)(=O)c2ccc(NC(=S)NC(=O)/C=C/c3ccc(C(C)C)cc3)cc2)s1	32	–	·	–	–
O=C(COC(=O)C12CC3CC(CC(Br)(C3)C1)C2)Nc1ccc2[nH]c(=O)[nH]c2c1	–	–	–	–	·
CCCCNC(=O)CCC(=O)Nc1ccc2nc(N3CCC(C)CC3)cc(C)c2c1	–	68	–	–	–
CC(=O)N1CCN(C(C(=O)Nc2c(C)cccc2C)c2cccc(F)c2)CC1 (stereo not drawn)	·	·	–	·	·
N#Cc1ccc(CSc2nnc(-c3cnccn3)o2)cc1	–	–	–	–	–
Oc1ccc(/C=N/Nc2ncc(Br)cn2)c(O)c1	–	–	–	–	–
CCOc1cc(/C=C2/SC(=S)N(CC(=O)O)C2=O)ccc1OC(=O)c1cccs1	40.7	–	–	–	–
N#Cc1ccc(C(=O)N/N=C/c2cn(CC(=O)O)c3ccccc23)c(F)c1	36	–	–	–	–
CCN(CC)CCn1c(SCC(=O)Nc2ccc(F)cc2)nc2c(sc3ccccc32)c1=O	·	·	·	·	–
Cc1ccc(CN2CCSc3ccc(C(=O)NC4CCCC4)cc32)cc1	–	–	·	–	–
CCc1ccc2oc(=O)cc(CN3CCCCC3)c2c1	–	–	–	–	–
COC(=O)C1=CN(C(C)C)C=C(C(=O)OC)C1c1cccc(OC)c1	–	+	–	–	–
CCCCOCCCNC(=O)C[C@@H]1C(=O)N(Cc2ccc(OC)cc2)/C2=C/CCCCC[C@@]21C(=O)OCC	·	·	–	·	·
CCOC(=O)c1cnn2c1[nH]c(=O)c1ccccc12	–	30.0	–	–	–
CCOc1cc(CN2CCN(c3ccc(C(C)=O)cc3)CC2)ccc1OC	38.4	–	–	–	–
CC(C)(C)c1cc(CN(CCO)CCO)c(O)c(C(C)(C)C)c1	–	–	–	–	–
CCOC(=O)N1CCC(NC(=O)c2ccc3c(c2)N(CC)CCS3)CC1	–	73.4	–	–	–
O=C(NN=Cc1ccc2c(c1)OCO2)NN=Cc1ccc2c(c1)OCO2	38	–	–	–	·
COc1ccccc1C1(O)CCN(CC(=O)Nc2nc(-c3ccccc3)cs2)CC1	–	–	–	–	–
CC[C@]1(c2ccc(C)cc2)C(=O)N(C(=O)OC(C)C)N1C(=O)OC(C)C	·	·	–	·	·
SMILES	GDH-TPI inh	FBA Mtb inh	PrPC surface inh	Vc quorum ag	SARS 3CLpro inh
CC1CN(c2ccnc3cc(Cl)ccc23)CCN1C(=O)c1ccc(Cl)cc1 (stereo not drawn)	·	·	–	·	·
O=c1c2ccccc2ccc2ccccc12	–	–	–	–	·
O=C(Cc1c(C(=O)O)[nH]c2ccccc12)NCCN1CCN(c2ccccc2F)CC1	–	–	–	–	–
CC(=O)c1ccc(NC(=O)C(C)Nc2ccc(Cl)cc2)cc1 (stereo not drawn)	–	–	–	–	–
O=C(CC(SCCO)c1ccc([N+](=O)[O-])cc1)c1ccco1 (stereo not drawn)	31	–	–	–	–
Cc1ccc(NCc2cccc(B(O)O)c2)cc1	–	–	–	–	·
CCOc1ccc(CCNC(=O)c2ccc3[nH]ccc3c2)cc1OCC	·	·	–	·	·
O=C(NCc1cccnc1)c1ccc(=O)oc1	43	–	–	·	–
CNc1ccc(/C=C\CCCO)cn1	–	114.9	–	–	·
